From PubChem BioAssay AID1863 (Southern Research Specialized Biocontainment Screening …, 2009)
In all, about 300,000 compounds went through this assay and about 480 (0.16%) were called active.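 The calls were made as follows: active = inhibition over 29.93%, a cutoff 3 SD above the screen mean, later confirmed by dose response; inconclusive = inhibition over 29.93% but no dose response follow-up; inactive = inhibition at most 29.93% or unconfirmed.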 Only a sample is shown. Measured potencies and affinities stand elsewhere.

test: PhoP-dependent GFP reporter repression – Salmonella Typhimurium, primary screen (AID 1863);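 also: 0% = low Mg2+ inducing control and 100% = high Mg2+ repressing control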; conditions: S. Typhimurium PhoP-regulated promoter GFP reporter, 4 h; at 50 µM; stronger effect = higher value

inhibition, inactive:
CCn1ncc([N+](=O)[O-])c1C(=O)Nc1ccc(C)c(C)c1 -7.66%
CN(C)c1ccc2nc3ccc(=[N+](C)C)cc-3sc2c1 -2.55%
Cc1cc2nc(N)sc2cc1C 3.73%
CC1(C)Cn2c(nnc2-c2ccccc2)S1 -3.09%
O=c1[nH]c2ccccc2c(O)c1-c1ccccc1 1.77%
CN(CCCS(=O)(=O)[O-])c1ccc(/C=C/c2ccc3ccccc3[n+]2C)cc1 0.91%
C[n+]1c(/C=C/c2ccc(O)cc2)ccc2ccccc21 18.4%
CN(C)c1ccc(/C=C/c2ccc3ccccc3n2)cc1 0.11%
CC[n+]1ccccc1/C=C/c1ccc(N(C)C)cc1 -19.2%
CN(C)c1ccc(/C=C/c2cccc[n+]2[O-])cc1 -8.32%
CC[n+]1c(/C=C/c2ccc(OC)c(OC)c2)ccc2ccccc21 -6.54%
Cc1ccc(-n2ccnc(SCC(=O)NC3CCCC3)c2=O)cc1Cl -4.24%
COc1ccc(OC)c(NC(=O)C2CCN(C(=O)c3cccs3)CC2)c1 2.52%
O=C(c1cc(F)ccc1F)C1CCCN(C(=O)c2ccco2)C1 (centres undefined) -3.85%
COc1ccccc1N1CCN(C(=O)Nc2cccc(Cl)c2)CC1 -5.86%
Cc1c(OCC(=O)NC(Cc2ccc(Cl)cc2)C(=O)O)ccc2c(-c3ccccc3)cc(=O)oc12 (centres undefined) -1.09%
COc1cc(/C=C2/CC(C)OC2=O)c([N+](=O)[O-])cc1OC (centres undefined) 0.79%
Cc1ccsc1C(C(=O)NCc1ccccc1)N(C(=O)c1csnn1)c1ccccc1 (centres undefined) 12.3%
CCc1c(C)nc(N)c(C#N)c1-c1ccccc1 4.1%
O=C1CC(c2ccccc2)CC(O)=C1C=Nc1ccccc1 (centres undefined) -10.4%
COc1ccc(C)cc1NC(=O)NNC(=O)C1CCC(C(C)(C)C)CC1 (centres undefined) -7.11%
CSc1ccc(CN(C)CC(=O)NCc2ccccc2)cc1 -8.5%
O=C(c1cc2nc(-c3ccco3)cc(C(F)(F)F)n2n1)N1CCN(c2ccc(F)cc2)CC1 -5.29%
CCCCC[n+]1cccc2c3ccccc3ccc21 -3.43%
CCCCCCCC[n+]1cccc2c3ccccc3ccc21 0.34%
CCCC[n+]1c2ccccc2cc2ccccc21 20.6%
CCCCCCCCC[n+]1cccc2c3ccccc3ccc21 -3.12%
Cc1cc(-n2cc(Br)c(=O)[nH]c2=O)nc(-c2ccccc2)n1 -4.05%
O=C(C1CCC1)N1CCc2cc(S(=O)(=O)NCCN3CCN(c4ccccc4F)CC3)ccc21 13.8%
Cc1cc(C)cc(NC(=O)CC2NCCNC2=O)c1 (centres undefined) -1.2%
O=C(CC1CCS(=O)(=O)C1)Nc1ccc[nH]c1=O (centres undefined) -5.21%
Cc1sc2cc3c(c(C(=O)c4ccccc4)[n+]2c1C)-c1cccc2cccc-3c12 -2.96%
Cc1sc2ccccc2[n+]1CC(=O)c1ccccc1 2.11%
CCn1cc(C(=O)N[C@H](C)c2ccccc2)c(=O)c2cc(F)c(N3CCN(C)CC3)cc21 4.39%
CCCNC(=O)c1cn(CC)c2cc(N3CCN(C(=O)c4ccco4)CC3)c(F)cc2c1=O -3.25%
CCn1cc(C(=O)NN)c(=O)c2cc(F)c(N3CCN(C)CC3)cc21 3.03%
CCn1cc(C(=O)NCC(C)C)c(=O)c2cc(F)c(N3CCN(C(=O)c4ccco4)CC3)cc21 5.43%
CCn1cc(C(=O)NCCC(C)C)c(=O)c2cc(F)c(N3CCN(C)CC3)cc21 8.97%
COc1ccc(CC2(CO)CCN(C(C)COc3ccccc3)CC2)cc1 (centres undefined) -5.24%
O=C(NC(=S)Nc1ccc(S(=O)(=O)Nc2ncccn2)cc1)c1ccc(Br)cc1 -1.85%
Cc1cccc(NC(=O)c2cc(NC(=O)C3CC=CCC3C(=O)O)ccc2N2CCOCC2)c1 (centres undefined) 13.8%
CCN(CC(=O)Nc1c(F)cccc1F)C(=O)C1(c2ccccc2)CC1 -5.13%
CCC(=O)c1cn(CC(=O)NCc2cccnc2)c2ccccc12 3.99%
Cc1cc(C)cc(OC(=O)CCN2C(=O)C3C4C=CC(C5CC45)C3C2=O)c1 (centres undefined) 1.31%
CCOc1ccc2nc(NC(=O)C3CCN(S(=O)(=O)c4cnc[nH]4)CC3)sc2c1 1.27%
CN(C)c1cccc(C(=O)OCC(=O)N2CCc3ccccc3C2)c1 -2.35%
CC1CCN(c2nc3c(c(=O)n(C)c(=O)n3C)n2Cc2ccccc2)CC1 0.23%
O=[N+]([O-])c1ccc(NC(=S)NCC(c2cccnc2)N2CCOCC2)cc1 (centres undefined) -4.57%
CCCCCNC(=O)c1cn(CC)c2cc(N3CCN(C)CC3)c(F)cc2c1=O 4.54%
CCCCNC(=O)c1cn(CC)c2cc(N3CCN(C(=O)c4ccco4)CC3)c(F)cc2c1=O -7.68%
C/C(=N\OC(=O)c1ccc(F)cc1)c1ccc(F)c(F)c1 -1.74%
O=C(OCc1ccc(COC(=O)c2ccccn2)cc1)c1ccccn1 -1.35%
CCOC(=O)C1CCCN(Cc2sccc2C)C1 (centres undefined) 7.84%
C[C@H](NC(=O)C1CCN(S(=O)(=O)c2ccccc2)CC1)C(=O)NCc1cccc(C(F)(F)F)c1 -1.18%
COC(=O)n1c(=O)oc2cc(S(=O)(=O)N3CCOCC3)ccc21 7.81%
CN(C)C(=O)CN1C(=O)c2cccc3cccc1c23 8.86%
O=C(Nc1ccc2ncccc2c1)c1cc(Cl)ccc1Cl 0.12%
O=C(NCc1ccccc1)C(c1cccnc1)N(C(=O)c1ccccn1)c1ccc(F)cc1 (centres undefined) 2.95%
Cc1ccc(S(=O)(=O)N/N=C2\C(=O)C3(C)CCC2C3(C)C)cc1 (centres undefined) 4.91%
COc1nccnc1NS(=O)(=O)c1ccc(NC(=S)NC(=O)c2cccnc2)cc1 36%
COc1ccc(NS(=O)(=O)c2ccc(NC(=S)NC(=O)c3cccnc3)cc2)nn1 10.7%
NC(=O)c1ccc(NC(=O)COc2coc(CN3CCc4ccccc4C3)cc2=O)cc1 6.56%
COc1ccccc1C(C[N+](=O)[O-])c1c(N)n(C)c(=O)n(C)c1=O (centres undefined) 2.03%
COc1cc(C(C[N+](=O)[O-])c2c(N)n(C)c(=O)n(C)c2=O)ccc1O (centres undefined) -4.81%
CC(C)OC(=O)CSc1nnc(CNc2cccc(Cl)c2)n1C -3.82%
CCSc1ccccc1C(=O)Nc1nc2ccccc2c(=O)[nH]1 2.88%
COc1cc2cccc(OC)c(=O)c2c(OC)c1OC -4.09%
COc1cc2cccc(OC)c(=O)c2c(O)c1OC -3.95%
Cc1ccc(-c2nn(-c3ccccc3)cc2C(=O)NCC(c2cccs2)N2CCOCC2)cc1 (centres undefined) -6.92%
CC(C)CCOP(=O)(c1ccc(N(C)C)cc1)C(O)c1c(Cl)cccc1Cl (centres undefined) -4.25%
COc1ccc([N+](=O)[O-])cc1NC(=O)C(C)OC(=O)C1CC(=O)N(Cc2ccco2)C1 (centres undefined) -5.1%
COC(=O)c1ccc(N2C(=O)CC(N3CCOCC3)C2=O)cc1 (centres undefined) 1.31%
COc1ccc2c(c1)C(=NNC(=O)c1ccccn1)c1cc(OC)ccc1-2 -4.06%
O=C(NN=C1c2ccccc2-c2ccccc21)c1ccccn1 9.9%
Cc1ccccc1CS(=O)(=O)c1ccc(C(=O)N2CCC(C)CC2)cc1[N+](=O)[O-] 1.32%
Cn1c2c(c(=O)n(C)c1=O)C(c1ccc(Br)cc1)Nc1ccccc1O2 (centres undefined) -10.1%
Cc1ccc(C(C[N+](=O)[O-])n2nc(C)cc2C)cc1 (centres undefined) 4.29%
Cc1cc(C)n(C(C[N+](=O)[O-])c2ccc(Cl)cc2)n1 (centres undefined) 16.6%
COc1ccc(-c2cc(C(=O)OCC(=O)NC(C)C)c3ccccc3n2)cc1 6.33%
COCCN(C(=O)COC(=O)c1ccc2c(c1)OCCO2)c1c(N)n(Cc2ccccc2)c(=O)[nH]c1=O 0.22%
CCOC(=O)C1CCCN(C(=O)c2ccc(-c3ccc([N+](=O)[O-])cc3)o2)C1 (centres undefined) 3.02%
CSc1ncccc1C(=O)Nc1nc2ccc(Oc3ccccc3)cc2s1 -15.8%
Cc1ccc2nc(N(CCCN(C)C)C(=O)CCc3ccccc3)sc2c1 -4.17%
CN(C)CCCN(C(=O)CCc1ccccc1)c1nc2ccc(Br)cc2s1 10.9%
C=CCN1CCN(C(=O)c2oc3ccccc3c2C)CC1 -3.66%
Cc1ccc(NC2CCCN(C(=O)c3cn(C)c4ccccc34)C2)cc1C (centres undefined) 0.88%
CC(=O)NC(c1ccccc1)c1cc([N+](=O)[O-])c2cccnc2c1O (centres undefined) 4.87%
COc1cccc(C(NC(C)=O)c2ccc3cccnc3c2O)c1 (centres undefined) 9.73%
CC(C)C(=O)NC(c1cccs1)c1cc([N+](=O)[O-])c2cccnc2c1O (centres undefined) 2.63%
CC(=O)NC(c1ccc2ccccc2c1)c1ccc2cccnc2c1O (centres undefined) 56.5%
CCCC(=O)NC(c1cccs1)c1cc(Cl)c2cccnc2c1O (centres undefined) -5.84%
CCCCC(=O)NC(c1cccs1)c1cc(Cl)c2cccnc2c1O (centres undefined) -0.21%
Cc1ccc(C(NC(=O)C(C)C)c2cc([N+](=O)[O-])c3cccnc3c2O)cc1 (centres undefined) 9.47%
CC(C)C(=O)NC(c1ccccc1)c1cc([N+](=O)[O-])c2cccnc2c1O (centres undefined) -2.27%
